PubChem BioAssay AID623959 (National Center for Advancing Translational Sciences (NCATS), 2012)
Among all 1,400 compounds or so, fewer than 10 were called active. Not shown: some 8% with an inconclusive outcome. Not all results are given here. A number with no mark means an inactive call. The call rests on the fitted dose curve; in most records, active means well fitted curve in the direction sought with a large enough effect; inconclusive means small, poorly fitted or top-dose-only effect, or another doubt; inactive means no such curve, though single readings can be large or run the other way.

target: Transient receptor potential cation channel subfamily V member 1 (Homo sapiens) (UniProt Q8NER1); assay: qHTS Assay for Compounds that Act as Potentiators of the Vanilloid Receptor 1: Hit Validation; conditions: TRPV1-expressing cells, Fluo-8 calcium influx, capsaicin EC20; series mostly up to 42.1 µM; activity change, positive = potentiation: at the top concentration; on activity change, positive = potentiation: % of control where 0% means no effect
Sequence (Q8NER1 whole entry, looked up): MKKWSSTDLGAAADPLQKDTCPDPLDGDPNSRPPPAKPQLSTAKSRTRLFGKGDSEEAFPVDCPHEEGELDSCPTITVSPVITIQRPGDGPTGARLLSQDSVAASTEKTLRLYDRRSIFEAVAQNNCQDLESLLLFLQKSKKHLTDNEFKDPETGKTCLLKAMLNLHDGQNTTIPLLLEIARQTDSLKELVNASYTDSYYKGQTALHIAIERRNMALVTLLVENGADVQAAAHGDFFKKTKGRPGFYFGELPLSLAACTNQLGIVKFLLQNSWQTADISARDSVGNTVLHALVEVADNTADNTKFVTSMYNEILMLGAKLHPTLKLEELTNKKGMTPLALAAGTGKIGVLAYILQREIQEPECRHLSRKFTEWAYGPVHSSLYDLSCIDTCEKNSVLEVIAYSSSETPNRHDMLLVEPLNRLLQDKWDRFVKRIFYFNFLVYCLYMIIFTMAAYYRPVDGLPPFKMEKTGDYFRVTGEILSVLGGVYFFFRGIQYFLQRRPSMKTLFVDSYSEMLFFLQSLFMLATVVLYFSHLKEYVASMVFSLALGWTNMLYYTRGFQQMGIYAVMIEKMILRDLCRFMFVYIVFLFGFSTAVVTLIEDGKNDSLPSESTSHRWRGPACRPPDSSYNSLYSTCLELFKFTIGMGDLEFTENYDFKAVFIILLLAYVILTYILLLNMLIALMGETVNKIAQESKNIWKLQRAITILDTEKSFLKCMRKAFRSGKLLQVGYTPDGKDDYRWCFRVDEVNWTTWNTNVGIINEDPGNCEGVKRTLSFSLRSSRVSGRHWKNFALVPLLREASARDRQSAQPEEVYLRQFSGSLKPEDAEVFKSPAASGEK
Description: The transient receptor potential ion channel, family V, number 1, (TRPV1) is one of the most important molecular transducers of painful stimuli and a potential target for analgesic drug development. Although recent clinical trials with orthosteric antagonists have not produced a successful drug because of a hyperthermia side effect and their tendency to block thermal noxious pain, this ion channel is undeniably well placed in the pain pathway, and the idea of blocking pain signals before they enter the CNS is an excellent concept and of proven efficacy when TRPV1 agonists are used. We propose a new approach involving allosteric modulation to impose an activity-dependent constraint within the context of inflammation and tissue damage that would alter the responsiveness of the channel in a way that an orthosteric vanilloid antagonist cannot achieve. We believe that the allosteric modulator approach has not been explored for this target. The main goal of this proposal is to identify additional, new, potent allosteric modulators of TRPV1 that can be used to investigate TRPV1 function. Our recent report provides evidence of proof of concept, but the compounds are just at the edge of utility in terms of potency. […] The question of whether they can be used as analgesic agents is complex, but if suitable compounds are identified then testing for analgesic properties will be conducted. Compounds identified as agonists were re-tested in the primary screen for hit validation. NIH Chemical Genomics Center [NCGC] NIH Molecular Libraries Probe Centers Network [MLPCN] MLPCN Grant: MH089480 Assay Submitter (PI): Michael Iadarola, National Institute of Dental and Cranofacial Research
Upon TRPV1 activation in TRPV1 cells, the channel opens and extracellular cations flow through the channel into the cytosol. A calcium binding dye (Fluo-8) becomes fluorescent when bound to calcium. This dye is pre-loaded into cells and is used as a marker for calcium influx. The amount of accumulated calcium is precisely quantified using the FDSS kinetic reader and the calcium dye. For the HTS assay, freshly prepared cells are plated at a density of 2000/well in 3 ul medium in 1536-well plates and cultured overnight at 35.5C. Cells will be loaded with 1 ul of the homogeneous calcium dye (ABD Bioquest) at room temperature for 40 to 90 minutes. Plates will be loaded into the FDSS kinetic reader and a 1 sec / cycle for 10 second baseline signal will be measured. Compound library will then be added with a pintool at 23 nl and measured kinetically for 3 minutes. This portion of the read is considered the agonist portion of the screen. Following the 3 minutes of incubation, an on board pipettor will deliver 1 ul of capsaicin for a final concentration equal to the EC20. Signal will be measured kinetically for an additional 2 minutes. This portion of the read is considered the allosteric enhancer portion of the screen. The FDSS reader has a standard filter set capable of measuring calcium bound Fluo-8 (ex=480 and em=520 nm).
Potency means the concentration at half of the fitted maximal effect.

SMILES | activity change, positive = potentiation [%] | Potency
CCOC(=O)C(C(=O)OCC)c1cc(Br)c2noc3c2c1C(=O)c1ccccc1-3 |  | 3.6 µM (active)
CCc1ccc(NC(=O)C2CCCN(S(=O)(=O)c3c(C)[nH]c(=O)[nH]c3=O)C2)cc1 (centres undefined) | -5.4 | 
C=C(C(=O)Nc1ccccc1)c1ccc(C)cc1 | -6.44 | 
CN(Cc1c(O)ccc2c1oc(=O)c1ccccc12)C1CCCCC1 | -11.4 | 
Cc1nc(Nc2cccc(Cl)c2)c2oc3ccccc3c2n1 | -38.3 | 
CCOC(=O)c1c(C)[nH]c(C)c1C(=O)CN1C(=O)NC(CC(C)C)C1=O (centres undefined) | 0.659 | 
Cc1[nH]c2ccccc2c1CCN(Cc1cccnc1)C(=S)Nc1ccc(F)cc1 | -6.06 | 
CCS(=O)(=O)C1=NN2C(=N)/C(=C\c3ccc(OCCOc4cccc(OC)c4)c(OC)c3)C(=O)N=C2S1 | -8.22 | 
COc1ccc(-n2c(SCC(N)=O)nc3nc4c(cc3c2=O)COC(C)(C)C4)cc1 | 13.3 | 
Cc1ccccc1C(=O)Nc1nnc(-c2ccc(C(C)(C)C)cc2)s1 | -7.15 | 
COc1ccc(Cn2nc(-c3ccccc3)c(N3CCCCC3)cc2=O)cc1 | -39.1 | 
COCCN(CCOC)S(=O)(=O)c1ccc(C(=O)Nc2nnc(C3CC3)o2)cc1 | -6.89 | 
COc1ccc2c(c1)C(c1ccc(Cl)cc1)NC(=O)C2 (centres undefined) | -5.08 | 
CN(Cc1ccccc1Cl)C(=O)c1cc2ccccc2o1 | -15 | 
CCc1ccc(NC(=O)c2ccc(S(=O)(=O)NCc3cccnc3)cc2)cc1 | -35.4 | 
CC(=O)c1c[nH]c(C(=O)NCc2ccccc2Cl)c1 | 7.13 | 
O=C(Cn1c(NCCCO)nc2ccccc21)c1ccc(Cl)cc1 | -7.03 | 
Cn1nc(C(C)(C)C)cc1C(=O)NCc1ccc(N2CCCC2=O)cc1 | -1.47 | 
CCCN1C(=O)/C(=C/c2ccncc2)SC1=S | -8.91 | 
CCCCOc1ccc(C(=O)Nc2cccc(-n3cnnn3)c2)cc1OC | -34.7 | 
COc1ccc(CCNC(=O)c2noc3c2CCCC3)cc1OC | -9.36 | 
CCN(CC)CCN(Cc1cc2cc(C)ccc2[nH]c1=O)C(=O)Nc1ccccc1OC | -7.28 | 
COCCNC(=O)CCc1c(C)nc2c(c(C)nn2-c2ccc(C)cc2)c1C | -38.5 | 
Cc1nc(C(F)(F)F)ccc1C(=O)Nc1ccc(C(F)(F)F)cn1 | -36.1 | 
CSCCCN1CC[C@@H](N2CCN(c3ccccc3F)CC2)[C@H](O)C1 | 12.5 | 
CC(=O)Nc1cccc(NC(C)=O)n1 | -5.38 | 
NC(=O)c1ccc(-n2nnnc2Oc2ccccc2C(=O)N2CCOCC2)cc1 | 1.65 | 
CCOC(=O)[C@H]1[C@H]2COc3ccc(Cl)cc3[C@@H]2N2C(=O)c3ccc(C)cc3NC(=O)[C@@]12C | -38.4 | 
COc1cccc(CNC(=S)Nc2cccc(Cl)c2C)c1 | -38.9 | 
